Inconclusive results are not listed. Active and inactive are the calls of the source.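 Rule for the calls, unless noted: active = viability loss from added drug above about 55%, and viability with drug at most 40%, in both replicates (limit read from the data, passing the limit was not always enough); inconclusive = both conditions met in only one replicate; inactive = neither replicate meets both conditions.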
Key:
[1] = Her2 expression decrease, cell viability multiplex – SKBR3 breast tumor cells, AlphaScreen, ATP viability, primary screen (AID 461;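 active = Her2 level under about 52% in both replicate screens, with viability over 70% of control, limit read from the data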;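 for Her2 level: lower value means less Her2 protein in the cells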;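 for viability: percent of carrier control wells set as 100% viability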); conditions: SKBR3 Her2 protein level, 18-24 h, measured here: SKBR3 viability, ATP luminescence, at 10 µM
[2] = molecular target: Receptor tyrosine-protein kinase erbB-2 (Homo sapiens) (UniProt P04626); assay: as above; conditions: 18-24 h, at 10 µM, stronger effect = lower value
Sequence of Receptor tyrosine-protein kinase erbB-2 (Homo sapiens) (P04626 whole entry, looked up): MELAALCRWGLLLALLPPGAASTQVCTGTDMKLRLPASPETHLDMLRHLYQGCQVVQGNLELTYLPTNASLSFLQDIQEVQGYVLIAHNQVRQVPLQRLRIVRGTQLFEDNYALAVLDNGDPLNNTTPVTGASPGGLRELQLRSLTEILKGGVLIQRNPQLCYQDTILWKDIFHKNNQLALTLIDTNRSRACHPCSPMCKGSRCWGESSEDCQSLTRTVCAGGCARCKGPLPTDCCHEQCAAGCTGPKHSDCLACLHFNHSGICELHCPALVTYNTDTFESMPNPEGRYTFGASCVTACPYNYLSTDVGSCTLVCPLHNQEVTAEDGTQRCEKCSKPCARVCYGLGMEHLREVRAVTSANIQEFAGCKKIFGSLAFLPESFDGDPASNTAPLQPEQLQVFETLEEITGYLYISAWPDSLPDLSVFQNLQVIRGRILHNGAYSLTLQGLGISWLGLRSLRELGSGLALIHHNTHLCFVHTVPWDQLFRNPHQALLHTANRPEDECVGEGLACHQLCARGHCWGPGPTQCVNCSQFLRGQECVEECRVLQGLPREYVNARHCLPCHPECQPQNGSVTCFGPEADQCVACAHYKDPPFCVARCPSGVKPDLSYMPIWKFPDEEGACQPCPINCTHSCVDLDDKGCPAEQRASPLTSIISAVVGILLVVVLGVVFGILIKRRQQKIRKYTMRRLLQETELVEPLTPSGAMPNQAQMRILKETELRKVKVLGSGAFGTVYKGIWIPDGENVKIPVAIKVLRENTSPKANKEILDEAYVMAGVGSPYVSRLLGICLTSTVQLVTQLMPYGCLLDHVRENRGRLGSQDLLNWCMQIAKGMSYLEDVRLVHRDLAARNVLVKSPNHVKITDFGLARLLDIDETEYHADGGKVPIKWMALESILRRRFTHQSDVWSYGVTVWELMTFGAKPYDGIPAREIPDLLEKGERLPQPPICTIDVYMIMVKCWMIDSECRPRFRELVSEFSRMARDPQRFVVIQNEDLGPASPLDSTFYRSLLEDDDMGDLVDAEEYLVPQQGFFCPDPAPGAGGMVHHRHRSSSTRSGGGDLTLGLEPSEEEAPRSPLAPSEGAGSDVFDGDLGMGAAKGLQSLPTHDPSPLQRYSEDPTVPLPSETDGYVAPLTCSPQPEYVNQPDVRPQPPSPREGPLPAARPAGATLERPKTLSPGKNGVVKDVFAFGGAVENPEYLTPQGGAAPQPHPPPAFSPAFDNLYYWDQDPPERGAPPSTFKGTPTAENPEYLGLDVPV

[3] = reduced viability of SK-BR-3 breast cancer cells – cell-based, 24 h, human, pilot screen (AID 572;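 active = viability at or below 10% of carrier control in both of two separate runs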;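 note: compound exposure lasted between 18 and 24 h rather than exactly 24 h; 100% = carrier-treated control wells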); conditions: SK-BR-3 viability, CellTiter-Glo luminescence, at 10 µM, stronger effect = lower value
[4] = HUVEC growth inhibition – cell-based, human, primary screen (AID 575;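 active = viability at or below 30% in both replicate assays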;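 note: 100% = median of untreated cell wells with 0.1% DMSO on each plate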); conditions: HUVEC proliferation, CellTiter-Glo luminescence, 72 h; at 10 µM; stronger effect = lower value
[5] = H69AR cell proliferation blockers – human, duplicate replicates, primary screen (AID 580;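 active = viability at or under a set limit in both replicates, limit being median viability minus 3 SD, cut at about 48% in these data, passing the limit was not always enough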;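 note: 100% = mean luminescence of untreated wells and 0% = no signal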); conditions: H69AR lung tumor cells viability, ATP luminescence, 72 h; at 10 µM; stronger effect = lower value
[6] = MRP1 drug-resistance reversers in H69AR cells – cell-based, doxorubicin co-treatment, pilot screen (AID 601); conditions: CellTiter-Glo, 72 h, at 10 µM; for differential viability (reversal): stronger effect = higher value
[7] = yeast transport mutant growth inhibition pilot in 384-well plates, post-Golgi transport modulator project (AID 636; in the data active = inhibition above about 31%); conditions: absorbance 615 nm, about 18 h, stronger effect = higher value
[8] = growth suppression of yeast trafficking mutant, preliminary HTS, modulators of trafficking downstream of Golgi apparatus project, 1536-format plate, OD 615 nm (AID 637; in the data active = inhibition above about 30%); conditions: yeast transport mutant growth, absorbance 615 nm, 18 h; stronger effect = higher value
[9] = S. cerevisiae growth inhibition in permissive medium (OD615), pilot counter-assay for S. cerevisiae lifespan shortening project, permissive growth control (AID 705;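 active = growth inhibition above 25% in both replicates, a cutoff set 3 SD above the mean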); conditions: OD615, 24 h, at 10 µM, stronger effect = higher value
[10] = S. cerevisiae growth inhibition in restrictive medium, OD615, pilot screen, restrictive growth control, yeast lifespan reduction project (AID 706;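 active = growth inhibition above a set limit, 3 SD over mean compound inhibition, in both replicates, cut at about 43% in these data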;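 note: modified DeaD lifespan yeast strain shifted to restrictive glucose medium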); conditions: OD615, 48 h, at 10 µM, stronger effect = higher value
[11] = doxorubicin toxicity protection in MRP-1 cells – H69AR cells, CellTiter-Glo, duplicate, MRP-1 activator project, pilot screen (AID 807;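 active = viability increase at or above a cutoff of the median across tested compounds plus 3 SD, cut at about 8.5% in these data, passing the limit was not always enough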;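 note: compound pretreatment 18-22 h then 72 h combined with doxorubicin; 0% = doxorubicin alone and 100% = vehicle without doxorubicin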); conditions: H69AR viability with doxorubicin, CellTiter-Glo luminescence; at 10 µM; stronger effect = higher value
[12] = viability of HCT116 without oncogenic beta-catenin – human colon tumor cells, pilot screen (AID 823;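 active = cell viability at or below a set limit in both duplicate runs, the limit being the all-compound median minus 4 SD, cut at about 23% in these data, passing the limit was not always enough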;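 note: 0% = wells killed by 20 µM Hyamine and 100% = untreated DMSO cell wells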); conditions: HCT116 beta-catenin knockout viability, CellTiter-Glo, 60 h; at 10 µM; stronger effect = lower value
[13] = viability of PTEN-null HCT116 cells – cell-based, HCT116 clonal line, CellTiter-Glo, pilot screen (AID 824;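 active = viability at or below 27.92% in each of two runs, the all-compound median minus 4 SD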;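 note: 0% = 20 µM Hyamine control and 100% = vehicle cell control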); conditions: HCT116 PTEN-deleted viability, 60 h, at 10 µM, stronger effect = lower value
[14] = RAM pathway blockade in budding yeast – dse1pr::URA3 reporter, 5-FOA selection, pilot screen (AID 869;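 active = inhibition over a set limit, the all-compound mean plus 3 SD, in both replicate runs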;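 note: 0% = DMSO wells with no growth and 100% = 10 µM 1-NA-PP1 with full growth; RAM network block rescues cells from 5-FOA so hits raise OD615 growth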); conditions: S. cerevisiae dse1pr::URA3 5-FOA growth, OD615, 2 d; at 10 µM; stronger effect = higher value; strain carries analog-sensitive mutant Cbk1 kinase
[15] = RAM signaling pathway blockade in yeast – S. cerevisiae, Pdr1DBD-CYC8 efflux-inhibited sensitized strain, primary screen (AID 1298;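 active = RAM network inhibition above 8.4% in each of two replicates, 3 SD over the compound average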;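 note: 0% = DMSO untreated cells without growth and 100% = 10 µM 1-NA-PP1 full growth; higher means more yeast growth rescued from 5-FOA killing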); conditions: S. cerevisiae cbk1-as DSE1-URA3 strain, 5-FOA growth OD615, 2 d; at 50 µM; stronger effect = higher value
[16] = H69AR cells + 2 uM doxorubicin, measured here: viability with 2 uM doxorubicin, stronger effect = lower value
[17] = H69AR cells, compound alone cytotoxicity

O=C(C1COc2ccccc2O1)N1CCCC1 (stereo unspecified)
94.8%: viability [6, 17]
inactive: Her2 level [2] 112% | viability [3] 80% | viability [4] 86.8% | viability [5] 94.8% | differential viability (reversal) ([6]; H69AR cells + 2 uM doxorubicin) 1.71% | inhibition [7] -1.41% | inhibition [8] -10.2% | growth inhibition [9] -16.3% | growth inhibition [10] -10.1% | viability increase [11] -0.88% | viability [12] 105% | viability [13] 96.9% | inhibition [14] 2.62% | RAM network inhibition [15] -0.78%
93.1%: viability [6, 16]
80%: viability [1]

CCOc1cccc(C(=O)N2CCCCC2c2cccnc2)c1 (stereo unspecified)
98.5%: viability [1]
inactive: Her2 level [2] 96.5% | viability [3] 98.5% | viability [4] 101% | viability [5] 110% | differential viability (reversal) ([6]; H69AR cells + 2 uM doxorubicin) 10.3% | inhibition [7] -0.93% | inhibition [8] -1.13% | growth inhibition [9] -4.46% | growth inhibition [10] -2.66% | viability increase [11] -1.99% | viability [12] 101% | viability [13] 95.2% | inhibition [14] 0.635% | RAM network inhibition [15] 1.95%
110%: viability [6, 17]
99.6%: viability [6, 16]

CC1CCCN(C(=O)CN2C(=O)c3ccccc3C2=O)C1 (stereo unspecified)
inactive: Her2 level [2] 104% | viability [3] 93.5% | viability [4] 93.8% | viability [5] 84.8% | differential viability (reversal) ([6]; H69AR cells + 2 uM doxorubicin) -6.78% | inhibition [7] -3.59% | inhibition [8] -6.33% | growth inhibition [9] -15.4% | growth inhibition [10] -9.79% | viability increase [11] -0.25% | viability [12] 101% | viability [13] 98.7% | inhibition [14] 1.7% | RAM network inhibition [15] 0.38%
84.8%: viability [6, 17]
91.6%: viability [6, 16]
93.5%: viability [1]

COc1cc(NC(=O)C2CCCN2S(=O)(=O)c2cccc3cccnc23)cc(OC)c1OC (stereo unspecified)
82.2%: viability [6, 17]
72%: viability [1]
inactive: Her2 level [2] 81% | viability [3] 72% | viability [4] 87.6% | viability [5] 82.2% | differential viability (reversal) ([6]; H69AR cells + 2 uM doxorubicin) -6.16% | inhibition [7] -1.67% | inhibition [8] 1.5% | growth inhibition [9] 0.6% | growth inhibition [10] -10.7% | viability increase [11] -5.34% | viability [12] 79.4% | viability [13] 79.4% | inhibition [14] 0.905% | RAM network inhibition [15] 2.32%
88.3%: viability [6, 16]

O=C(CC1Oc2ccccc2NC1=O)NCCCN1CCOCC1 (stereo unspecified)
93.5%: viability [6, 17]
106%: viability [1]
inactive: Her2 level [2] 100% | viability [3] 106% | viability [4] 85.5% | viability [5] 93.5% | differential viability (reversal) ([6]; H69AR cells + 2 uM doxorubicin) -3.48% | inhibition [7] -5.07% | inhibition [8] 2.67% | growth inhibition [9] 2.08% | growth inhibition [10] -1.36% | viability increase [11] -2.31% | viability [12] 108% | viability [13] 96.8% | inhibition [14] 1.94% | RAM network inhibition [15] 0.57%
96.9%: viability [6, 16]

CC1Cc2nc(SCC(=O)N3CCCc4ccccc43)n(C)c(=O)c2S1 (stereo unspecified)
97%: viability [1]
72%: viability [6, 17]
51.2%: viability [6, 16]
inactive: Her2 level [2] 91% | viability [3] 97% | viability [4] 84.8% | viability [5] 72% | differential viability (reversal) ([6]; H69AR cells + 2 uM doxorubicin) 20.9% | inhibition [7] -4.27% | inhibition [8] 0.33% | growth inhibition [9] -5.25% | growth inhibition [10] -9.97% | viability increase [11] -3.51% | viability [12] 76.1% | viability [13] 73.4% | inhibition [14] 3.17% | RAM network inhibition [15] 6.46%

CCC(=O)Nc1cccc(Br)c1
inactive: Her2 level [2] 116% | viability [3] 114% | viability [4] 113% | viability [5] 95.4% | differential viability (reversal) ([6]; H69AR cells + 2 uM doxorubicin) -2.25% | inhibition [7] -4.4% | inhibition [8] -8.06% | growth inhibition [9] -9.21% | growth inhibition [10] 2.72% | viability increase [11] -0.82% | viability [12] 96.4% | viability [13] 85.5% | inhibition [14] -0.04% | RAM network inhibition [15] -0.05%
114%: viability [1]
95.4%: viability [6, 17]
97.7%: viability [6, 16]

CCCOC(=O)c1[nH]c2c(c1C)C(=O)CC(c1cc(OC)c(OC)c(OC)c1)C2 (stereo unspecified)
64.6%: viability [6, 16]
74.2%: viability [6, 17]
inactive: Her2 level [2] 79% | viability [3] 89% | viability [4] 88.7% | viability [5] 74.2% | differential viability (reversal) ([6]; H69AR cells + 2 uM doxorubicin) 9.54% | inhibition [7] -0.26% | inhibition [8] -4% | growth inhibition [9] -16.2% | growth inhibition [10] -14.6% | viability increase [11] 1.98% | viability [12] 48.1% | viability [13] 61.2% | inhibition [14] 2.23% | RAM network inhibition [15] 5.86%
89%: viability [1]

COCCCNC(=O)CC1Oc2ccccc2NC1=O (stereo unspecified)
88.7%: viability [6, 16]
inactive: Her2 level [2] 100% | viability [3] 86.5% | viability [4] 111% | viability [5] 83.3% | differential viability (reversal) ([6]; H69AR cells + 2 uM doxorubicin) -5.41% | inhibition [7] -5.73% | inhibition [8] -2.83% | growth inhibition [9] -2.61% | growth inhibition [10] -1.36% | viability increase [11] 0.06% | viability [12] 97.6% | viability [13] 102% | inhibition [14] 1.65% | RAM network inhibition [15] 2.25%
83.3%: viability [6, 17]
86.5%: viability [1]

CC(Oc1ccccc1)C(=O)NC1CC(C)(C)NC(C)(C)C1 (stereo unspecified)
91%: viability [6, 16]
92%: viability [1]
inactive: Her2 level [2] 92.5% | viability [3] 92% | viability [4] 79.8% | viability [5] 94% | differential viability (reversal) ([6]; H69AR cells + 2 uM doxorubicin) 2.97% | inhibition [7] -2.69% | inhibition [8] -1% | growth inhibition [9] -11.8% | growth inhibition [10] -2.76% | viability increase [11] -3.63% | viability [12] 97.1% | viability [13] 96.9% | inhibition [14] -0.135% | RAM network inhibition [15] 2.18%
94%: viability [6, 17]

CCN1CCN(C(=O)C2CCN(C(=O)c3cc4sccc4n3CC)CC2)CC1
104%: viability [1]
98.3%: viability [6, 16]
83%: viability [6, 17]
inactive: Her2 level [2] 104% | viability [3] 104% | viability [4] 115% | viability [5] 83% | differential viability (reversal) ([6]; H69AR cells + 2 uM doxorubicin) -15.3% | inhibition [7] -5.07% | inhibition [8] 3.67% | growth inhibition [9] -13.3% | growth inhibition [10] -13.5% | viability increase [11] -1.69% | viability [12] 105% | viability [13] 95.5% | inhibition [14] 0.53% | RAM network inhibition [15] 0.58%

O=C(C1CCCN1S(=O)(=O)c1cccc2cccnc12)N1CCn2c1nc1ccccc12 (stereo unspecified)
inactive: Her2 level [2] 84.5% | viability [3] 100% | viability [4] 64.9% | viability [5] 94.1% | differential viability (reversal) ([6]; H69AR cells + 2 uM doxorubicin) 1.47% | inhibition [7] 0.9% | inhibition [8] 4.67% | growth inhibition [9] -4.09% | growth inhibition [10] 4.54% | viability increase [11] 0.79% | viability [12] 97.4% | viability [13] 101% | inhibition [14] 0.235% | RAM network inhibition [15] 1.58%
100%: viability [1]
94.1%: viability [6, 17]
92.6%: viability [6, 16]

COc1ccc(C(=O)Oc2c(CN3CCOCC3)cc(Cl)c3cccnc23)cc1OC
93%: viability [1]
1.75%: viability [6, 16]
active: viability [5] 1.58% | viability [12] 9.93% | viability [13] 5.98%
1.58%: viability [6, 17]
inactive: Her2 level [2] 95.5% | viability [3] 93% | viability [4] 71.8% | differential viability (reversal) ([6]; H69AR cells + 2 uM doxorubicin) -0.17% | inhibition [7] -5.87% | inhibition [8] -6.23% | growth inhibition [9] -12.6% | growth inhibition [10] -19.1% | viability increase [11] -8.29% | inhibition [14] 1.39% | RAM network inhibition [15] 0.26%

Reference: PubChem BioAssay
